Data on 29 compounds can be found in PubChem BioAssay AID588856 (National Center for Advancing Translational Sciences (NCATS), 2011).

Out of some 410,000 compounds screened, about 3,100 (0.76%) were called active. The sample holds actives, similar compounds and a random draw of the others, so the mix is not that of the screen. Calls come from the whole dose curve; as a rule, active = well fitted cell-killing curve with a large enough effect; inactive = no such curve, though single readings can be large or run the other way.
Potency is the fitted concentration of half-maximal effect.

The test in a line: qHTS for Inhibitors of TGF-b: Cytotox Counterscreen. The conditions noted are these: HepG2 CAGA-GFP viability, ATP luminescence, 18 h; series mostly up to 46.1 µM; activity change, negative = cytotoxicity: at the top concentration. The text has this:
TGF-b is a main component in the TGF-b signaling pathway which plays diverse roles in cellular and development pathways. TGF-b is mediated by transcription factors called "Smads". Although the Smad-dependent pathway is the primary canonical TGF-b signaling mode, TGF-b1 can also activate alternative signaling pathways, including those involving MAPK (ERK, JNK and p38). This interaction may mediate or enhance Smad-dependent responses, or can exert Smad-independent effects. The complexity of this signaling cascade allows the TGF-b superfamily to perform unique, overlapping or redundant functions. We believe that targeting the TGF-beta pathway at the Smad-transcription factor level may eliminate the consequences of disrupting the entire pathway and offer specificity without affecting other signaling pathways. Smad3 is the primary transducer of TGF-b's signals and Smad3 regulates many functions attributed to TGF-b signaling. We hypothesize that Smad3 inhibitors will selectively eliminate Smad3-specific TGF-beta signals without undesired off-target effects. We aim to identify Smad3-small molecule antagonists using a quantitative high throughput screening (qHTS) approach.
A high-throughput assay was developed to screen the NIH Molecular Libraries Small Molecule Repository (MLSMR). This is a cell based assay, where TGF-b is tagged with GFP. This is a counterscreen that evaluates the cytotoxicity of the compounds that were screened in the primary cell-based screen (AID 588855).
MH087449NIH Chemical Genomics Center [NCGC]
NIH Molecular Libraries Probe Centers Network [MLPCN]
Assay Submitter (PI): Sushil Rane, National Institute of […]
Suspensions of trypsinized HEPG2 CAGA-GFP cells were dispensed into white, tissue culture-treated, solid 1536-well plates at 5uL/well (1000 cells/well final concentration) in DMEM medium supplemented with 1% FBS. Plates were incubated at 37 degrees C for 2 hours, after which 23 nL of compounds or DMSO were delivered to each well using a pin tool. One uL of recombinant TGF-beta in DMEM (1% FBS) was then dispensed (500 pg/mL final concentration), and plates were incubated at 37 degrees C for 18 hours. Two uL of CellTiter Glo (Promega), a luminescence-based viability reagent, was dispensed, followed by a 10 minute room temperature incubation. The plates were then measured on a PerkinElmer ViewLux plate reader for luminescence (clear filter) using a 5 second exposure. The %Activity was determined from the corrected luminescence values. Wells containing media only (no cells) were used to normalize %Activity of identified toxic compounds; media-only wells corresponded to 100%Activity (complete cell-killing), while DMSO-dosed cell controls were used to normalize 0%Activity (no toxicity).
Concentration-response curves were fitted to the signals arising from the resulting luminescence. The concentration-effect curves were then classified based on curve quality (r2), response magnitude and degree of measured activity, and compounds were subsequently categorized based on their curve class.
(In general: In qHTS, concentration-response curves come from the screen itself.)
As for `Brc1cc(Br)c(Oc2cc(Br)c(Br)cc2Br)cc1Br`, the “activity change, negative = cytotoxicity” value was -32.1% (inactive).
In the case of `CN(C)CC1Oc2ccccc2OC1(O)c1ccccc1` (centres undefined), the Potency is 3.98 µM (active).
In the case of `CC(C)OP(=O)(OC(C)C)C(Nc1ccccc1)c1cccc([N+](=O)[O-])c1` (centres undefined), the “activity change, negative = cytotoxicity” value was -16.4% (inactive).
Take `COc1cc(Cn2c(N)c(C(=O)NCc3ccco3)c3nc4ccccc4nc32)cc(OC)c1OC`: the Potency was 17.8 µM (active).
`CC(C)COC(=O)n1c(=O)oc2ccc(S(=O)(=O)N3CCCCC3)cc21`: the “activity change, negative = cytotoxicity” value is -9.49% (inactive).
Same read-out and setting: next, `COc1cc([C@@H]2c3cc4c(cc3[C@H](OC(C)=O)[C@H]3COC(=O)[C@H]23)OCO4)cc(OC)c1OC`: -43.8% (inactive); `Cc1ccc(C(O)P(=O)(OC(C)C)c2ccc(N(C)C)cc2)cc1` (centres undefined): -52.3% (inactive); `CCOP(=O)(OCC)C(Cc1ccccc1)N=C(c1ccccc1)c1ccccc1` (centres undefined): -105% (inactive).
On the same count and under the same terms, next, `CO[C@H]1[C@@H](O)[C@@H](C)O[C@H](O[C@H]2[C@H](Oc3cccc4c(O)c5c(=O)oc6ccc(C)c7c(=O)oc(c34)c5c67)O[C@H](C)[C@H](O)[C@@H]2O)[C@@H]1O`: 8.18% (inactive).
`O=c1[nH]c(=S)[nH]c(O)c1/C=C1\C=Nc2ccccc21`: the “activity change, negative = cytotoxicity” value is -43.9% (inactive).
The same measure, in the same setting: the result for `Cn1c(=O)oc2cc(S(=O)(=O)N3CCC(C(=O)Nc4ccc(OC(F)(F)F)cc4)CC3)ccc21` reads -44.1% (inactive).
In the case of `O=C1NC(=O)N(Cc2ccco2)C(=O)/C1=C\c1ccc(-c2ccc(F)cc2)o1`, the Potency is 12.6 µM (active).
For `COc1c(O)ccc2c1-c1c3c(cc4c1C(C2)N(C)CC4)OCO3` (centres undefined), the “activity change, negative = cytotoxicity” value is 4.22% (inactive).
`CCN(CC)C(=O)Oc1ccc(OC(=O)N(CC)CC)cc1`: the “activity change, negative = cytotoxicity” value was 33.9% (inactive).
For `CC(C)(C)c1ccc(CN2C(=O)CN=C(c3ccccc3)c3ccccc32)cc1`, the Potency is 12.6 µM (active).
Consider `COc1ccccc1CNC(=O)Cn1c(=O)oc2cc(Cl)ccc21`, for which the “activity change, negative = cytotoxicity” value is -34.9% (inactive).
The same measure, in the same setting: the result for `COc1ccc2c(c1O)-c1cccc3c1[C@@H](C2)N(C)CC3` reads -17.1% (inactive); that for `O=C1CC(=O)N(Cc2ccccc2)C(=O)N1CCCCCCN1C(=O)CC(=O)N(Cc2ccccc2)C1=O`, 17.5% (inactive).
`Cc1ncoc1C(=O)NCC1=C(c2cccc3ccccc23)C[C@@H]2CC[C@H]1N2Cc1ccco1`: the “activity change, negative = cytotoxicity” value was -59.5% (inactive).
On the same count and under the same terms, the result for `CCOC(=O)C(NS(=O)(=O)c1ccc(C)cc1)(C(F)(F)F)P(=O)(OCC(C)C)OCC(C)C` (centres undefined) reads -41.8% (inactive); that for `COc1ccccc1CNC(=O)C(Cc1ccccc1)NS(=O)(=O)c1ccc2c(c1)oc(=O)n2C` (centres undefined), -43% (inactive).
On the same count and under the same terms, next, `ClCCN(CCCl)c1ccc(C=Nc2ccc(/C=C/c3ccnc4ccccc34)cc2)cc1`: -18.2% (inactive).
Take `Cc1ccc2c(c1)C1C[N+](C)(CC(=O)c3ccccc3)CCC1N2C(=O)c1ccccc1Cl` (centres undefined): the “activity change, negative = cytotoxicity” value is 4.92% (inactive).
Still for that read-out and setting: next, `COC(=O)C1=C(c2ccccc2)C[C@@H]2CC[C@H]1N2C(=O)NCc1ccco1`: -1.14% (inactive).
For the compound `COc1ccc(CCNC(=O)CCn2c(=O)oc3ccccc32)cc1OC`, the “activity change, negative = cytotoxicity” value is -40.3% (inactive).
Consider `CCOC(=O)c1ccc(NC(=O)CCn2c(=O)oc3ccccc32)cc1`, for which the “activity change, negative = cytotoxicity” value was -44.4% (inactive).
For the compound `COc1ccc2cc1Oc1ccc(cc1)C[C@H]1c3cc(c(OC)cc3CCN1C)Oc1c(O)c(OC)cc3c1[C@H](C2)N(C)CC3`, the Potency is 7.94 µM (active).
As to `N#Cc1c(Cl)c(Cl)c(Cl)c(C#N)c1Cl`, the Potency is 0.316 µM (active).
Turning to `CCCCOP(=O)(c1ccc(N(C)C)cc1)C(O)c1cc(OC)ccc1OC` (centres undefined), the “activity change, negative = cytotoxicity” value is -35.4% (inactive).
